Data published in PubChem BioAssay (NCATS).
Results filed as inconclusive are left out. A call without a number means that no potency is given here. Calls of active or inactive are those of the source. Unless noted, calls come from the whole dose curve; as a rule, active = well fitted curve in the direction sought with a large enough effect; inconclusive = small, poorly fitted or top-dose-only effect, or another doubt; inactive = no such curve, though single readings can be large; an effect the other way counts as inactive or inconclusive.

How the values were obtained:
[1] = Validation of Assay for Modulators of Lamin A Splicing (AID 1459; active = well fitted curve in the direction sought with a large enough effect in the signal ratio; the % refers to the signal ratio;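 note: cells exposed to compound for two days before reading; ratio rise marks activators and ratio drop marks inhibitors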)
How it was run: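 Splicing correction read as GFP (500-530 nm) over DsRed2 (575-640 nm) object intensity after 48 h compound exposure of reporter HeLa S3 clones (600 cells/well, 2% FBS medium); ancitabine and cycloheximide titrations, 0.5% DMSO as vehicle.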

[2] = qHTS Assay for Lipid Storage Modulators (AID 1519; calls by dose curve); conditions: Drosophila S3 cells, BODIPY lipid droplet/cell ratio, laser cytometry, cells loaded with oleic acid
How it was run: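 Cells seeded at 5,000 per well were treated with compounds over a concentration series and loaded with oleic acid (400 uM, as added). Lipid droplet fluorescence (488 nm excitation, 500-530 nm channel) was read by laser-scanning cytometry and normalized to 20 uM Triacsin C.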

[3] = target: DNA repair nuclease/redox regulator APEX1 (Homo sapiens) (UniProt P27695); assay: qHTS Validation Assay for Inhibitors of the Human Apurinic/apyrimidinic Endonuclease 1 (APE1) (AID 1705; note: potency is the fitted concentration of half-maximal effect;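 for activity change, negative = inhibition: TAMRA fluorescence gain over two minutes as APE1 cuts a quenched THF abasic duplex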)
DNA repair nuclease/redox regulator APEX1 (Homo sapiens), sequence (P27695 whole entry, looked up): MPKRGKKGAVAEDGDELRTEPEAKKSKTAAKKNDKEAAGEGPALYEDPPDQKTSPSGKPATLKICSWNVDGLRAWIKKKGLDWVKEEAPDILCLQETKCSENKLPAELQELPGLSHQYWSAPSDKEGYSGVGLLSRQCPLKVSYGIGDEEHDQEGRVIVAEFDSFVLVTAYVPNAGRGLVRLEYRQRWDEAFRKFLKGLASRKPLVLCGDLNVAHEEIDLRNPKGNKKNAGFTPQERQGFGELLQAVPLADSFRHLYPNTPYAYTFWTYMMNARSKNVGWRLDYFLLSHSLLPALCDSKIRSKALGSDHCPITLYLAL
How it was run: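 Activity read as rising fluorescence (598 nm emission, 525 nm excitation) from incision of a TAMRA/BHQ-2 duplex carrying a THF abasic site (50 nM). Compound and enzyme sat 15 min at RT before substrate start; signal change between first and third 60-s reads.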

[4] = Counterscreen for APE1 Inhibitors: Fluorescent Dye Displacement Validation Assay (AID 1707)
How it was run: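 Assay buffer: Tris-HCl pH7.5 with 50mM NaCl, 2 mM MgCl2, 0.01% Tween-20. Dye 250 nM, duplex 50 nM final. Readout: decrease in ThO endpoint fluorescence, 480 nm excitation, 540 nm emission.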

[5] = target: Endonuclease 4 (Escherichia coli (strain K12)) (UniProt P0A6C1); assay: Counterscreen for APE1 Inhibitors: qHTS Validation Assay for Inhibitors of Endonuclease IV (AID 1708)
How it was run: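 E. coli EndoIV at 2 nM final, preincubated 15 min at room temperature with compound, then 50 nM TAMRA/BHQ-2 THF abasic-site duplex added. Buffer: 50 mM Tris-HCl pH 7.5, 50 mM NaCl, 2 mM MgCl2, 1 mM DTT, 0.01% Tween-20. Kinetic fluorescence increase, third minus first read.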

[6] = target: ATP-dependent DNA helicase Q1 (Homo sapiens) (UniProt P46063); assay: qHTS Validation Assay for Inhibitors of RecQ-Like Dna Helicase 1 (RECQ1) (AID 2353)
ATP-dependent DNA helicase Q1 (Homo sapiens), sequence (P46063 whole entry, looked up): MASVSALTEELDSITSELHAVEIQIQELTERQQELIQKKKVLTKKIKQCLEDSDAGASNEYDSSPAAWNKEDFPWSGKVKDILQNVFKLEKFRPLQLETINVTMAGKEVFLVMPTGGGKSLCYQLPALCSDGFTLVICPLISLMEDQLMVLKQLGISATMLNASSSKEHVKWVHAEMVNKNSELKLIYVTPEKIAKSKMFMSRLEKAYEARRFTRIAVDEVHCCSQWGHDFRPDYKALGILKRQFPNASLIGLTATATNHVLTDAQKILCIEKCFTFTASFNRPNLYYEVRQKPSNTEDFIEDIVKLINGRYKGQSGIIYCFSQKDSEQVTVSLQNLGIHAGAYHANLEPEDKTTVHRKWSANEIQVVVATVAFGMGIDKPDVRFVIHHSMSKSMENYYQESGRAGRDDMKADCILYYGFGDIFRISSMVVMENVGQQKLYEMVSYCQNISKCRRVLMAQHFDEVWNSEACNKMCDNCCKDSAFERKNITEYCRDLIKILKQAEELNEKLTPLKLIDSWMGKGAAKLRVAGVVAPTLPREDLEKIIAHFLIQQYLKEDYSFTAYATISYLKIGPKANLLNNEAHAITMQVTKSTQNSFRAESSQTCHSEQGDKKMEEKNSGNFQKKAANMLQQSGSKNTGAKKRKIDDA
How it was run: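 50 nM RECQ1T1 preincubated 15 min with compound in Tris pH 8.0 buffer with MgCl2, DTT, Tween-20 and 2.5 ug/ml poly(dI-dC); started with 200 nM TAMRA/BHQ-2 forked duplex and 2 mM ATP. Unwinding read as fluorescence (525/598 nm), two reads 2 h apart.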

[7] = Validation screen for small molecules that induce DNA re-replication in MCF 10A normal breast cells (AID 463097); note: nearly all actives have a fitted effect of over 60% in size
How it was run: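 Read-out is Hoechst total nuclear intensity by fluorescence scanning imager, flagging increased high-DNA-content nuclei. Compounds were incubated with MCF 10A cells for 48 hr (37 C, 5% CO2) before 40 min staining.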

[8] = Quantitative high throughput screen for delayed death inhibitors of the malarial parasite plastid, 96 hour incubation (AID 488745); note: nearly all actives have a fitted effect of over 70% in size
How it was run: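 Luciferase-expressing P. falciparum in erythrocytes (2% hematocrit, 0.1% parasitemia) incubated with compound for 96 h at 37 C, 5% CO2, in RPMI 1640 with 0.5% Albumax. Growth inhibition read as decreased luminescence.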

[9] = Quantitative high throughput screen for delayed death inhibitors of the malarial parasite plastid, 48 hour incubation (AID 488752); note: nearly all actives have a fitted effect of over 65% in size
How it was run: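 Erythrocytes infected with firefly luciferase-expressing P. falciparum (2% hematocrit, 0.1% parasitemia) cultured with compound for 48 h at 37 C, 5% CO2, in RPMI 1640/0.5% Albumax. Growth inhibition read as loss of luminescence.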

[10] = target: Galactokinase (Homo sapiens) (UniProt P51570); assay: qHTS Validation Assay for Inhibitors of Human Galactokinase (GALK) (AID 493189)
Galactokinase (Homo sapiens), sequence (P51570 whole entry, looked up): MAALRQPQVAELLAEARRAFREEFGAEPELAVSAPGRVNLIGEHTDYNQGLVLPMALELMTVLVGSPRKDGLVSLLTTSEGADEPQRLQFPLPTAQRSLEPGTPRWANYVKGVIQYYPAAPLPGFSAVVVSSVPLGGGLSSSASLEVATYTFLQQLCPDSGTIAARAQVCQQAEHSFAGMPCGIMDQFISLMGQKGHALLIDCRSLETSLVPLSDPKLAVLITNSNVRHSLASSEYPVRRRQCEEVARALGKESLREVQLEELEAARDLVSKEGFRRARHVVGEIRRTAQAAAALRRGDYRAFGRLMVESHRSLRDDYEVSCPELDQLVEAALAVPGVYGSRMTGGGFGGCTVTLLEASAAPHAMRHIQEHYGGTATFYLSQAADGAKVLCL
How it was run: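 Inhibition was measured as remaining ATP, detected by luciferase luminescence after a 1 h room-temperature reaction. Final conditions: 5 nM GALK, 100 uM galactose, 35 uM ATP, pH 8.0 HEPES buffer.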

[11] = Validation screen for small molecules that induce DNA re-replication in SW480 colon adenocarcinoma cells (AID 504364)
How it was run: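 SW480 cells (250/well) exposed 48 h at 37 C, 5% CO2, then Hoechst-stained 40 min. Nuclear DNA content imaged by fluorescence scanning (405 nm excitation, 500-530 nm emission); re-replication scored as increased nuclei with elevated intensity.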

[12] = Primary qHTS for inhibitors of nuclear receptor binding SET domain protein 2 (NSD2) in an isogenic RCH-ACV NSD2 p.E1099K mutant (9B) (AID 1645876); note: nearly all actives have a fitted effect of over 70% in size; note: potency is the fitted concentration of half-maximal effect
[13] = Primary qHTS for inhibitors of nuclear receptor binding SET domain protein 2 (NSD2) in an RCH-ACV wild type WT cells (2C) (AID 1645877); note: potency is the fitted concentration of half-maximal effect; nearly all actives have a fitted effect of over 70% in size
[14] = target: Glutathione peroxidase 1 (Homo sapiens) (UniProt P07203); assay: Primary qHTS Assay for Inhibitors of Recombinant Selenoprotein Glutathione Peroxidase 1 (GPX1) (AID 1845191); note: nearly all actives have a fitted effect of over 65% in size
Glutathione peroxidase 1 (Homo sapiens), sequence (P07203 whole entry, looked up): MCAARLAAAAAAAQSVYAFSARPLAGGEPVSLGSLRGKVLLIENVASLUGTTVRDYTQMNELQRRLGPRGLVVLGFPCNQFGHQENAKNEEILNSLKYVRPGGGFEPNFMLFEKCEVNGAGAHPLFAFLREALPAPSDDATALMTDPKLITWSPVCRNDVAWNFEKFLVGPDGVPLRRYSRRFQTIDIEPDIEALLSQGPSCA
How it was run: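 GR-coupled assay: compounds preincubated 30 min at room temperature with GPX1, then reaction started with CHP; final 10 nM GPX1, 1 mM GSH, 0.5 mM CHP, 0.5 mM NADPH, 100 nM GR, 0.01% BSA, pH 7.5 Tris buffer. NADPH fluorescence (340/450 nm) read at 0 and 15 min.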

[15] = target: Phospholipid hydroperoxide glutathione peroxidase GPX4 (Homo sapiens) (UniProt P36969); assay: Primary qHTS Assay for Inhibitors of Recombinant Selenoprotein Glutathione Peroxidase 4 (GPX4) (AID 1845192); conditions: outcome: dose series up to 50 µM unless noted; note: nearly all actives have a fitted effect of over 65% in size
Phospholipid hydroperoxide glutathione peroxidase GPX4 (Homo sapiens), sequence (P36969 whole entry, looked up): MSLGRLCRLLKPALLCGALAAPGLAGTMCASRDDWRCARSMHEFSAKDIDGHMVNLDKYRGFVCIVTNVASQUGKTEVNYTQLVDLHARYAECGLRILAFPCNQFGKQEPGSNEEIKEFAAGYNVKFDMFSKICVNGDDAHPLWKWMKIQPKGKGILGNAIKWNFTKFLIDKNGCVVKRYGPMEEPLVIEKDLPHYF
How it was run: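 GR-coupled assay: recombinant GPX4 preincubated 30 min with compound at room temperature; final 200 nM GPX4, 1 mM GSH, 0.5 mM cumene hydroperoxide, 0.5 mM NADPH, 100 nM GR, 0.01% BSA, pH 7.5 Tris. NADPH fluorescence (340/450 nm) read at 0 and 15 min.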

[16] = qHTS drug screen for cell cycle checkpoint inhibitors in PARPi-resistant BRCA-mutant ovarian cancer cell lines. (AID 1963452; calls by dose curve); conditions: PEO1/OlaR viability, CellTiter-Glo luminescence, 96 h, stronger effect = lower value
How it was run: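 PEO1, PEO4 and PEO1/OlaR ovarian cancer cells, 600 per well, exposed 96 h at 37C to a dilution series. Viability read by CellTiter-Glo luminescence, normalized to DMSO and empty wells; activity summarized as Z-AUC.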

[17] = qHTS assay to identify inhibitors of the type 1 interferon - major histocompatibility complex class I in skeletal muscle: Counter screen cell viability and HiBit confirmation (AID 1347412); conditions: iHSKM muscle cells + IFN-b, HiBiT or CellTiter-Glo, 24 h; HiBiT; at 45.9 µM (top of the series); note: nearly all actives have a fitted effect of over 60% in size
How it was run: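 After 24 h with human IFN-beta (4 ng/ml) and compound titrations (top 46 uM final, 1:3, 12 points), HLA-B HiBit myoblasts were lysed for either Nano-Glo HiBiT luminescence or CellTiter Glo viability on paired plates.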

[18] = target: Transient receptor potential cation channel subfamily V member 1 (Homo sapiens) (UniProt Q8NER1); assay: HTS Assay for Compounds that Act as Enhancers of the Vanilloid Receptor 1 (AID 488979)
Transient receptor potential cation channel subfamily V member 1 (Homo sapiens), sequence (Q8NER1 whole entry, looked up): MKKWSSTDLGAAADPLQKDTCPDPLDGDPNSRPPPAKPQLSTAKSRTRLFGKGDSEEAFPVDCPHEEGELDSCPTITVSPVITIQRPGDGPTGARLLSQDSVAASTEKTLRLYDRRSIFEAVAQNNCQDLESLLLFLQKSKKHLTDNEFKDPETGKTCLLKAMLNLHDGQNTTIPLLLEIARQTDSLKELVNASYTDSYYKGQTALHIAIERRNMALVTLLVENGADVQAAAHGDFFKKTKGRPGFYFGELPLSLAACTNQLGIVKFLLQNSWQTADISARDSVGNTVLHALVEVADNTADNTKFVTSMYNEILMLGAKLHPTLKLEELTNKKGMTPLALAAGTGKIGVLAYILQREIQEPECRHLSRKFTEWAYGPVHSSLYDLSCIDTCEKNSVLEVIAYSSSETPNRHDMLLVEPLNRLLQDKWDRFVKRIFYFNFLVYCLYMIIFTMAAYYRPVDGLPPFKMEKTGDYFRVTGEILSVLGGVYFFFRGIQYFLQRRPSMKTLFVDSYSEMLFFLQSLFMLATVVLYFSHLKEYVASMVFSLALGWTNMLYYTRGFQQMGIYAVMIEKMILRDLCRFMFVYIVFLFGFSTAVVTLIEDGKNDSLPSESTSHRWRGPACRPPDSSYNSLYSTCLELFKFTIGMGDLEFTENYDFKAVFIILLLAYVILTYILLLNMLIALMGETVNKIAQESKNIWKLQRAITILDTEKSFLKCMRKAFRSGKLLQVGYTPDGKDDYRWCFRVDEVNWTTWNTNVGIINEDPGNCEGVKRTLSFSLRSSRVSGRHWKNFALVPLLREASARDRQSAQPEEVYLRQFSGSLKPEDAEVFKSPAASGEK
How it was run: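 TRPV1 cells loaded with Fluo-8 calcium dye; compound added and Ca2+ signal (ex 480/em 520 nm) followed 3 min, then capsaicin at EC20 added and read 2 more min to detect enhancement.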

[19] = target: Thyrotropin receptor (Homo sapiens) (UniProt P16473); assay: qHTS Assay for Antagonists of the Thyroid Stimulating Hormone Receptor (AID 488980)
Thyrotropin receptor (Homo sapiens), sequence (P16473 whole entry, looked up): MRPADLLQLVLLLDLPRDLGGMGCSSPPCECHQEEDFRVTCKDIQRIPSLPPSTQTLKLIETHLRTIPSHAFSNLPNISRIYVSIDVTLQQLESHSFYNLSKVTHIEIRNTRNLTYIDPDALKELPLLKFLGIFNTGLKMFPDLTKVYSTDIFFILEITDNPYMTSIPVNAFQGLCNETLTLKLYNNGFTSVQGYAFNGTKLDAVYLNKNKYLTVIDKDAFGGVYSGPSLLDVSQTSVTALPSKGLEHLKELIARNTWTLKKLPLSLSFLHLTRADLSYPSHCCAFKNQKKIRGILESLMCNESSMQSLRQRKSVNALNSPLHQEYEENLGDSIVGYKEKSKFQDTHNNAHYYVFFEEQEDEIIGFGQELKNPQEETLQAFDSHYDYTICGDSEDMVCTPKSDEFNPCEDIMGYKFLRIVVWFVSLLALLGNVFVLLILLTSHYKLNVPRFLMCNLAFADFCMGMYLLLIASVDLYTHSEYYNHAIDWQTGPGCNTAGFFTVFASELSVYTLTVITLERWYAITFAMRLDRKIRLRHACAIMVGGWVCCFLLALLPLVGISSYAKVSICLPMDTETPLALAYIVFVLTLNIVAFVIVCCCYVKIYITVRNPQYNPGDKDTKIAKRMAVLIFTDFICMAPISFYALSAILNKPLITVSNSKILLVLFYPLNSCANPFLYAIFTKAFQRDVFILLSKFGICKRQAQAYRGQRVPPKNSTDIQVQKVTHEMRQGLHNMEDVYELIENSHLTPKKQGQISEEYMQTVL
How it was run: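 Inhibition of cAMP raised by EC80 TSH (4 nM final) was read by HTRF, with lysate cAMP competing against cAMP-d2 for cryptate antibody after 30 min at room temperature. The cells were transfected HEK293 held in phosphodiesterase inhibitor RO 20-1724 at 70 uM.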

[20] = measured here: cell count channel max response
[21] = measured here: lipid channel max response
[22] = measured here: PEO1 parental Z-AUC

C[C@H]1CC2[C@@H]3CCC4=CC(=O)C=C[C@]4(C)[C@@]3(F)[C@@H](O)C[C@]2(C)[C@@]1(O)C(=O)CO (stereo not given in full)
outcome [1]: inactive | activity change, negative = inhibition ([2]; at 57.5 µM (top of the series)): -0.272% (inactive) | max response [2, 20]: -0.0442% | max response [2, 21]: 0.965% | Potency [3]: 39800 nM (active) | Potency [4]: inactive | outcome [5]: inactive | Potency [6]: inactive | outcome [7]: inactive | Potency [8]: inactive | Potency [9]: inactive | outcome [10]: inactive | outcome [11]: inactive | Potency [12]: inactive | Potency [13]: 105 nM (active) | Potency [14]: inactive | Potency [15]: inactive | Z-AUC [16]: -1.28 (inactive) | Z-AUC [16, 22]: -0.45 | Z-AUC ([16]; measured here: PEO4 Z-AUC): -0.996

C[C@@H](Oc1cc(C(=O)Nc2ccc(C(=O)N3CCN(C)CC3)cc2)nnc1N)c1c(Cl)ccc(F)c1Cl
Potency [12]: 2630 nM (active) | Potency [13]: 1480 nM (active) | Potency [14]: inactive | Potency [15]: inactive | Z-AUC [16]: -0.576 (inactive) | Z-AUC [16, 22]: -1.08 | Z-AUC ([16]; measured here: PEO4 Z-AUC): -1.2 | activity change, negative = inhibition [17]: -32.5% (inactive)

NC(=O)c1cccc2c(NC(CN3CCC3)c3ccc(Cl)c(C(F)(F)F)c3)ncnc12 (stereo not given)
Potency [12]: 1050 nM (active) | Potency [13]: 1320 nM (active) | Potency [14]: inactive | Z-AUC [16]: 0.286 (inactive) | Z-AUC [16, 22]: 0.149 | Z-AUC ([16]; measured here: PEO4 Z-AUC): 0.205 | activity change, negative = inhibition [17]: -0.923% (inactive)

N=C1Sc2ccccc2C2=NCCCN12
outcome [1]: inactive | activity change, negative = inhibition ([2]; at 57.5 µM (top of the series)): -3.51% (inactive) | max response [2, 20]: -6.86% | max response [2, 21]: -8.77% | Potency [3]: inactive | Potency [4]: inactive | outcome [5]: inactive | Potency [6]: inactive | outcome [7]: inactive | Potency [8]: inactive | Potency [9]: inactive | outcome [18]: inactive | outcome [19]: inactive | outcome [10]: inactive | outcome [11]: inactive

NCCC(=O)NCCc1cnc[nH]1
outcome [1]: inactive | activity change, negative = inhibition ([2]; at 25.7 µM (top of the series)): 1.3% (inactive) | max response [2, 20]: 9.26% | max response [2, 21]: 15.5% | Potency [3]: inactive | Potency [4]: inactive | outcome [5]: inactive | Potency [6]: inactive | outcome [7]: inactive | Potency [8]: inactive | Potency [9]: inactive | outcome [18]: inactive | outcome [19]: inactive | outcome [10]: inactive | outcome [11]: inactive

NCC1OC(O[C@@H]2[C@H](O)[C@@H](OC3C(O)C(N)CC(N)C3OC3OC(CO)C(O)C(O)C3N)O[C@@H]2CO)C(N)C(O)C1O (stereo not given in full)
outcome [1]: inactive | activity change, negative = inhibition ([2]; at 57.5 µM (top of the series)): 1.08% (inactive) | max response [2, 20]: -5.44% | max response [2, 21]: -4.61% | Potency [3]: inactive | Potency [4]: inactive | outcome [5]: inactive | Potency [6]: inactive | outcome [7]: inactive | Potency [8]: inactive | Potency [9]: inactive | outcome [18]: inactive | outcome [19]: inactive | outcome [10]: inactive | outcome [11]: inactive

NC(=O)C1=CN(C2OC(COP(=O)(O)OP(=O)(O)OC[C@H]3O[C@@H](n4cnc5c(N)ncnc54)[C@H](OP(=O)(O)O)[C@H]3O)C(O)C2O)C=CC1 (stereo not given in full)
outcome [1]: inactive | activity change, negative = inhibition ([2]; at 57.5 µM (top of the series)): -2.12% (inactive) | max response [2, 20]: -24.1% | max response [2, 21]: -21.9% | Potency [3]: inactive | Potency [4]: inactive | outcome [5]: inactive | Potency [6]: inactive | outcome [7]: inactive | Potency [8]: inactive | Potency [9]: inactive | outcome [18]: inactive | outcome [19]: inactive | outcome [10]: inactive | outcome [11]: inactive
